# From the supplement of paper PMC9262897, “Low-cost anti-mycobacterial drug discovery using engineered E. coli” (Nature Communications, 2022)
# Structures can show the parent of a compound that is named as a salt. ± gives the standard deviation of the averaged measurements.
# Legend:
# Assay in all cases: growth (OD600 after 10 h); higher = more growth (less inhibition)
# [1] = system: E. coli TESEC Alr+ wild-type control; settings: compound 0.1 mM; raw OD600 reference: median of DMSO wells 0.241, cell-free background 0.041
# Procedure: (§1)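 TESEC Mtb Alr E. coli, or the Alr+ wild-type control, in 384-well plates with Prestwick library compounds at 0.1 mM and 1% DMSO, across arabinose induction levels of 1E3 to 1E7 nM. Growth is read as OD600 after 10 h at 37 °C in triplicate biological replicates.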
# E. coli TESEC Mtb Alr [2] = settings: compound 0.1 mM
# Procedure: as §1
# E. coli TESEC Mtb Asd = settings: compound 0.1 mM
# Procedure: (§2)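 TESEC E. coli strains in which the native enzyme is deleted and replaced by arabinose-inducible Mtb Asd, DapB, CysH or TrpD, each grown in its selective medium. Strains were screened against the Prestwick library at 0.1 mM and 1% DMSO in 384-well format at low and high arabinose induction. Growth is read as OD600 after 10 h in triplicate.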
# E. coli TESEC Mtb DapB = settings: compound 0.1 mM
# Procedure: as §2
# [3] = system: E. coli TESEC Alr+ wild-type control; settings: compound 0.1 mM; raw OD600 reference: median of DMSO wells 0.49, cell-free background 0.052
# Procedure: (§3)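 TESEC Mtb Alr E. coli (ΔaraC ΔtolC ΔentC Δalr ΔdadX, arabinose-inducible Mtb Alr) or the Alr+ wild-type control strain, grown in defined M9-fructose medium without D-alanine in 96-well plates with Prestwick library compounds at 0.1 mM and 1% DMSO. Low Alr induction is 0.1 µM arabinose and high induction is 10 mM arabinose.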
# E. coli TESEC Mtb Alr [4] = settings: compound 0.1 mM; remark: listed apart in the source
# Procedure: as §3
# [5] = arabinose 1000 nM, raw OD600 reference: median of DMSO wells 0.294, cell-free background 0.041
# [6] = arabinose 10000 nM, raw OD600 reference: median of DMSO wells 0.264, cell-free background 0.041
# [7] = arabinose 100000 nM, raw OD600 reference: median of DMSO wells 0.201, cell-free background 0.041
# [8] = arabinose 1000000 nM, raw OD600 reference: median of DMSO wells 0.193, cell-free background 0.041
# [9] = arabinose 10000000 nM, raw OD600 reference: median of DMSO wells 0.146, cell-free background 0.041
# [10] = arabinose induction (level): High, raw OD600 reference: median of DMSO wells 0.331, cell-free background 0.041
# [11] = arabinose induction (level): Low, raw OD600 reference: median of DMSO wells 0.417, cell-free background 0.041
# [12] = arabinose induction (level): High, raw OD600 reference: median of DMSO wells […], cell-free background 0.041
# [13] = arabinose induction (level): Low, raw OD600 reference: median of DMSO wells 0.227, cell-free background 0.041
# [14] = arabinose 100 nM, raw OD600 reference: median of DMSO wells 0.413, cell-free background 0.052
# [15] = arabinose 10000000 nM, raw OD600 reference: median of DMSO wells […], cell-free background 0.052
SMILES,growth [1],growth (E. coli TESEC Mtb Alr [2]; [5]),growth (E. coli TESEC Mtb Alr [2]; [6]),growth (E. coli TESEC Mtb Alr [2]; [7]),growth (E. coli TESEC Mtb Alr [2]; [8]),growth (E. coli TESEC Mtb Alr [2]; [9]),growth (E. coli TESEC Mtb Asd; [10]),growth (E. coli TESEC Mtb Asd; [11]),growth (E. coli TESEC Mtb DapB; [12]),growth (E. coli TESEC Mtb DapB; [13]),growth [3],growth (E. coli TESEC Mtb Alr [4]; [14]),growth (E. coli TESEC Mtb Alr [4]; [15])
Cn1c(NCCN(CCO)CCCc2ccc([N+](=O)[O-])cc2)cc(=O)n(C)c1=O [Nifekalant],0.241 ± 0.011,0.301 ± 0.0034,0.248 ± 0.003,0.168 ± 0.0095,0.144 ± 0.0052,0.145 ± 0.002,0.179 ± 0.017,0.428 ± 0.057,0.2 ± 0.033,0.258 ± 0.013,0.534 ± 0.067,0.4 ± 0.015,0.298 ± 0.02
O=C(NCCO[N+](=O)[O-])c1cccnc1 [Nicorandil],0.2587 ± 0.0024,0.3 ± 0.021,0.286 ± 0.0046,0.208 ± 0.025,0.213 ± 0.0045,0.153 ± 0.0067,0.362 ± 0.039,0.377 ± 0.057,0.191 ± 0.0086,0.209 ± 0.023,0.481 ± 0.072,0.4153 ± 0.002,0.3332 ± 0.001
O=c1cc(-c2ccc(O)c(O)c2)oc2cc(O)cc(O)c12 [Luteolin],0.05467 ± 0.00021,0.0562 ± 0.0013,0.05 ± 0.0007,0.05233 ± 0.00025,0.0567 ± 0.0052,0.0518 ± 0.0022,0.0806 ± 0.023,0.063 ± 0.0053,0.0614 ± 0.0012,0.0607 ± 0.002,0.174 ± 0.18,0.152 ± 0.019,0.0574 ± 0.0016
COc1cc2ncnc(Nc3ccc(F)c(Cl)c3)c2cc1OCCCN1CCOCC1 [Gefitinib],0.206 ± 0.013,0.294 ± 0.019,0.24 ± 0.0039,0.198 ± 0.017,0.161 ± 0.0089,0.162 ± 0.0061,0.261 ± 0.026,0.454 ± 0.038,0.207 ± 0.012,0.246 ± 0.0095,0.496 ± 0.03,0.284 ± 0.2,0.0533 ± 0.0025
CC(C)(C)NCC(O)c1ccc(O)c(CO)c1 (stereo not drawn) [Salbutamol],0.241 ± 0.0029,0.285 ± 0.015,0.271 ± 0.0082,0.192 ± 0.0026,0.183 ± 0.0057,0.137 ± 0.0049,0.318 ± 0.067,0.436 ± 0.032,0.215 ± 0.015,0.233 ± 0.028,0.528 ± 0.092,0.43 ± 0.0098,0.383 ± 0.017
CC(NCCC(c1ccccc1)c1ccccc1)c1ccccc1 (stereo not drawn) [Fendiline hydrochloride],0.03973 ± 0.00035,0.0413 ± 0.0034,0.03877 ± 0.00012,0.0416 ± 0.0018,0.0386 ± 0.00049,0.04153 ± 0.00035,0.0469 ± 0.0006,0.04653 ± 0.00025,0.0461 ± 0.00056,0.0491 ± 0.0046,0.0558 ± 0.011,0.4097 ± 0.0034,0.0578 ± 0.0028
CCN(CC)CCCC(C)Nc1ccnc2cc(Cl)ccc12 (stereo not drawn) [Chloroquine diphosphate],0.236 ± 0.0047,0.338 ± 0.0096,0.2486 ± 0.0011,0.235 ± 0.025,0.176 ± 0.0044,0.163 ± 0.0047,0.253 ± 0.047,0.246 ± 0.029,0.201 ± 0.026,0.226 ± 0.047,0.549 ± 0.065,0.412 ± 0.014,0.328 ± 0.02
CC(CN(C)C)CN1c2ccccc2CCc2ccccc21 (stereo not drawn) [Trimipramine maleate salt],0.167 ± 0.0021,0.204 ± 0.012,0.3 ± 0.0057,0.184 ± 0.013,0.15 ± 0.0042,0.156 ± 0.0021,0.141 ± 0.019,0.267 ± 0.046,0.195 ± 0.035,0.219 ± 0.027,0.4285 ± 0.0016,0.395 ± 0.0065,0.337 ± 0.0056
COc1ccc([C@@H]2CC(=O)c3c(O)cc(O[C@@H]4O[C@H](CO[C@@H]5O[C@@H](C)[C@H](O)[C@@H](O)[C@H]5O)[C@@H](O)[C@H](O)[C@H]4O)cc3O2)cc1O [Hesperidin],0.223 ± 0.0074,0.289 ± 0.016,0.251 ± 0.0089,0.205 ± 0.0089,0.177 ± 0.0064,0.145 ± 0.0031,0.22 ± 0.035,0.284 ± 0.06,0.188 ± 0.011,0.251 ± 0.034,0.521 ± 0.053,0.407 ± 0.0099,0.388 ± 0.028
CN1CCN(C(c2ccccc2)c2ccc(Cl)cc2)CC1 (stereo not drawn) [Chlorcyclizine hydrochloride],0.179 ± 0.0072,0.215 ± 0.021,0.174 ± 0.021,0.178 ± 0.0045,0.07137 ± 0.00015,0.1236 ± 0.00055,0.149 ± 0.0065,0.221 ± 0.0041,0.205 ± 0.014,0.261 ± 0.032,0.4416 ± 0.0038,0.4163 ± 0.0041,0.222 ± 0.033
CCCC1O[C@@H]2C[C@H]3[C@@H]4CCC5=CC(=O)C=C[C@]5(C)[C@H]4[C@@H](O)C[C@]3(C)[C@]2(C(=O)CO)O1 (stereo partly drawn) [Budesonide],0.1456 ± 0.0011,0.187 ± 0.0064,0.247 ± 0.0047,0.166 ± 0.015,0.112 ± 0.0012,0.141 ± 0.0021,0.309 ± 0.023,0.31 ± 0.025,0.167 ± 0.0066,0.231 ± 0.0093,0.449 ± 0.02,0.4337 ± 0.004,0.269 ± 0.0039
CCOC(=O)N1CCC(=C2c3ccc(Cl)cc3CCc3cccnc32)CC1 [Loratadine],0.146 ± 0.0043,0.17 ± 0.0039,0.205 ± 0.0047,0.173 ± 0.0098,0.0897 ± 0.0023,0.103 ± 0.0051,0.175 ± 0.01,0.246 ± 0.023,0.195 ± 0.0081,0.179 ± 0.0076,0.402 ± 0.0043,0.391 ± 0.0066,0.0517 ± 0.00062
C#C[C@]1(O)CC[C@H]2[C@@H]3CCC4=Cc5oncc5C[C@]4(C)[C@H]3CC[C@@]21C [Danazol],0.154 ± 0.027,0.168 ± 0.026,0.174 ± 0.022,0.152 ± 0.012,0.125 ± 0.0017,0.152 ± 0.0057,0.295 ± 0.075,0.277 ± 0.022,0.169 ± 0.0079,0.176 ± 0.0079,0.46 ± 0.05,0.4015 ± 0.0024,0.309 ± 0.026
C#C[C@]1(O)CC[C@H]2[C@@H]3CCC4=CCCC[C@@H]4[C@H]3CC[C@@]21C [Lynestrenol],0.237 ± 0.0046,0.297 ± 0.0055,0.266 ± 0.015,0.18 ± 0.033,0.164 ± 0.0081,0.15 ± 0.0066,0.312 ± 0.033,0.387 ± 0.039,0.174 ± 0.0039,0.198 ± 0.027,0.451 ± 0.013,0.394 ± 0.0051,0.289 ± 0.0077
CN(C)CCOC(c1ccccc1)c1ccccc1.Cn1c(=O)c2[nH]c(Cl)nc2n(C)c1=O [Dimenhydrinate],0.213 ± 0.0024,0.255 ± 0.012,0.226 ± 0.0081,0.174 ± 0.011,0.134 ± 0.01,0.133 ± 0.0031,0.261 ± 0.044,0.342 ± 0.12,0.174 ± 0.0038,0.197 ± 0.014,0.53 ± 0.059,0.402 ± 0.008,0.319 ± 0.0044
N[C@H]1CONC1=O [(S)-(-)-Cycloserine],0.247 ± 0.0025,0.0382 ± 0.001,0.0389 ± 0.0016,0.217 ± 0.0065,0.188 ± 0.012,0.108 ± 0.0032,0.329 ± 0.034,0.354 ± 0.038,0.211 ± 0.015,0.276 ± 0.051,0.558 ± 0.063,0.045 ± 0.00044,0.13 ± 0.0078
